DT40 TDP1 no CPT: qHTS for Inhibitors of human tyrosyl-DNA phosphodiesterase 1 (TDP1): qHTS in cells in absence of CPT; Potency, µM (doses to about 46.2 µM), for inactives: at the highest dose activity change, negative = growth inhibition, hits mostly inhibitors; DT40 Tdp1-/- hTDP1 cells, no CPT, ATP luminescence, 48 h; 15% of 420,000 active; also: potency is read from the fitted curve at half-maximal effect; % is scaled to controls: 0 for no effect and ±100 for the full control effect; nearly all actives have a fitted effect of over 55% in size
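Chicken DT40 Tdp1-/- cells complemented with human TDP1, screened without camptothecin (DMSO vehicle only), 400 cells/well. Compounds pin-transferred, cells incubated at 37 °C for at least 48 hr. Growth read as ATP-dependent luminescence (CellTiter-Glo, 30 min at RT).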
IL1B secr inh: inhibitors of inflammasome signaling (IL-1 beta secretion); THP-1 LPS/ATP IL-1B secretion, AlphaLISA, 16 h; stronger effect = lower value; AID 743279; 4.7% of 360,000 active; activity change, % at 57.5 µM; in the data active = activity change below about -50%; inconclusive = mostly about -30% to -49%; also: % is scaled to controls: 0 for no effect and ±100 for the full control effect
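THP-1 cells pretreated 1 hr with compounds (up to 57.5 uM final), then stimulated with LPS (250 ng/mL final) plus ATP (1.25 mM final); secreted IL-1B measured by AlphaLISA after 16 hr, decreased signal indicating inhibition.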
SW480 rereplic: DNA re-replication induction in SW480 cells; SW480 DNA re-replication, Hoechst DNA content imaging, 48 h; Potency, µM (top dose mostly 46.1 µM), inactives show at the top dose re-replication activation, hits mostly activators; 1.8% of 340,000 active; AID 624297; also: potency is read from the fitted curve at half-maximal effect; % of control where 0% means no effect; nearly all actives have a fitted effect of over 55% in size
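Per well, 250 cells were exposed to pinned compound for 48 hr. Nuclear DNA was visualised with Hoechst (40 min, 37 C) and total object intensity recorded by fluorescence scanning.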
TDP1 cell CPT: growth inhibition of DT40 Tdp1-/-;hTDP1 cells with camptothecin (screen for TDP1 inhibitors); chicken DT40 Tdp1-/-;hTDP1 cells + 20 nM CPT, ATP luminescence, 48 h; AID 686979; 12% of 420,000 active; Potency, µM (top dose mostly 46.2 µM), inactives show at the highest dose activity change, negative = growth inhibition, actives largely listed as inhibitors; also: potency is read from the fitted curve at half-maximal effect; % is scaled to controls: 0 for no effect and ±100 for the full control effect; nearly all actives have a fitted effect of over 55% in size
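Cell growth measured by CellTiter-Glo luminescence after a minimum 48 h, 37 C compound exposure with 20 nM CPT in Tdp1-knockout DT40 cells stably expressing hTDP1, seeded 400/well; qHTS titration format.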
Chronic BCR inh: chronic active BCR signaling inhibition | ABC-DLBCL IkBa-CBG/CBR reporter, luminescence ratio, 4 h | Potency, µM (doses to about 46.1 µM), for the others: top-dose activity change, negative = inhibition, hits mostly inhibitors | AID 493014 | 0.05% of 340,000 active; active = well fitted inhibition curve with a large enough effect in the signal ratio, with a control signal flat, not every such curve was filed as active; inconclusive = small, poorly fitted or top-dose-only effect, or effect the other way, or a change in a side signal; the % refers to the signal ratio;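 also: potency is read from the fitted curve at half-maximal effect; plate controls were basal doxycycline-induced cells for no effect and cells given 10 µM MG132 for full effect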
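TMD8 ABC-DLBCL cells carrying doxycycline-inducible green luciferase fused to IkappaBalpha plus unfused red luciferase were exposed to compounds (up to 46 uM) for 4 hrs at 37C. Activity came from the overlap-corrected green/red luminescence ratio.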
MCF10A rereplic: inducers of DNA re-replication in MCF 10A breast cells; Potency, µM (doses to about 46.1 µM), without a hit: top-dose activity, positive = re-replication, most hits filed as activators; 2.9% of 350,000 active; MCF 10A DNA re-replication, Hoechst nuclear intensity, 48 h; also: potency is read from the fitted curve at half-maximal effect; % of control where 0% means no effect; nearly all actives have a fitted effect of over 50% in size
Numbers without * were called inactive; i = inactive; ? = inconclusive; / = not tested or not shown; ! = not confirmed by another sample; [ ] = remark or other dose. Shown are actives, neighbours in structure and some others; about 19% of the full set was active somewhere. Unless noted, calls follow the shape of the dose curve; as a rule, active = well fitted curve in the direction sought with a large enough effect; inconclusive = small, poorly fitted or top-dose-only effect, or another doubt; inactive = no such curve, though single readings can be large; an effect the other way counts as inactive or inconclusive.

SMILES	DT40 TDP1 no CPT	IL1B secr inh	SW480 rereplic	TDP1 cell CPT	Chronic BCR inh	MCF10A rereplic
CC(C)C(C)/C=C/C(C)C1CCC2C3=CCC4CC(=O)CC[C@@]4(C)C3CC[C@]21C (some centres undefined)	-16.6%	/	/	3.3%	/	/
Clc1ccc(-c2csc(N3CCSCC3)n2)cc1	28.6%	7.3	-2.6%	-16.4%	?	?
CCOc1ccc(NC(=O)CSc2oc(-c3cccs3)nc2S(=O)(=O)c2ccc(Cl)cc2)cc1	13µM*	/	/	18.4µM*	/	/
COC(CN(C(=O)CCl)C(C(=O)NC1CCCCC1)c1ccc(C)cc1)OC (centres undefined)	13µM*	-92.6*	5.8µM*	16.4µM*	?	-6.0%
CON=C1C[C@]2(C[C@@H]3C[C@@H](C/C=C(\C)C[C@@H](C)/C=C/C=C4\CO[C@@H]5[C@H](O)C(C)=C[C@@H](C(=O)O3)[C@]45O)O2)O[C@H](/C(C)=C/C(C)C)[C@H]1C	21.1µM*!	/	/	4.22µM*!	/	/
C/C(=N\NC(=O)C(c1ccccc1)c1ccccc1)c1ccccn1	4.61µM*	-96.6*	-37.1%	4.61µM*	-2.0%	?
Cc1ccc(S(=O)(=O)N2CCC(C(=O)N3CCCCCCC3)CC2)cc1C	?	-15.3	/	16.4µM*	/	/
CC(NCC(=O)Nc1ccccc1C(=O)NC1CC1)c1cccs1 (centres undefined)	-18.0%	5.4	-2.3%	-2.8%	1.2%	-13.3%
Cc1ccc(S(=O)(=O)N2CCC(C(=O)N3CCc4ccccc43)CC2)cc1	?	i	-4.2%	?	7.2%	18.3%
Cc1ccc(C2=Nc3ccccc3N=C(c3ccco3)C2)c(O)c1	-25.1%	0.0	-1.8%	-16.5%	-21.3%	10.3%
CCOC(=O)Cc1c(C)nc2c(-c3ccccc3)c(-c3ccccc3)[nH]n2c1=O	16.4µM*	18.2	?	?	4.2%	?
Cc1nn(C)c(C)c1S(=O)(=O)NCCc1ccc(Cl)cc1	-9.8%	13.6	-21.4%	17.9%	1.4%	-13.8%
Cc1cc(C)nc(NC(=O)/C=C/c2cccs2)c1	-2.6%	?	1.4%	-11.6%	?	-4.6%
COc1ccccc1C(CNC(=O)c1ccc(C)c(S(=O)(=O)N2CCCCC2)c1)N1CCCC1 (centres undefined)	-21.5%	-13.1	-12.7%	-15.1%	3.3%	?
CC1=Nc2ccccc2/C1=C/c1c(C)[nH]c2ccccc12	16.4µM*	-71.9*	10.3µM*	?	/	0.82µM*
Cc1ncc2c(c1CNS(=O)(=O)N(C)C)CCN(C(=O)c1ccc(F)cc1Cl)C2	-12.6%	/	/	0.9%[9.04 µM]	/	/
Cc1cc(C)c(NC(=O)c2c(C)oc3c2C2=NCCN2C=N3)c(C)c1	16.4µM*	/	/	16.4µM*	/	/
CN(Cc1ccccc1)S(=O)(=O)c1ccc(NC(=S)NC(=O)C(C)(C)C)cc1	16.4µM*	-12.5	0.0%	20.6µM*	-1.3%	15.5%
O=C(N/N=C/c1cccc(O)c1)c1cc(-c2ccccc2)nc2ccccc12	?	-18.6	-1.3%	2.31µM*	0.0%	7.4%
Cc1nc(NCCNC(=O)c2ccco2)c2c(C)c(C)sc2n1	20.6µM*	27.2	-8.0%[9.22 µM]	?	-4.9%	-14.7%
CCOC(=O)c1sc(=S)n(C)c1NC(=O)c1ccccc1	20.6µM*	14.7	-3.2%	?	4.5%	0.4%
Cc1ccc(Cn2cc(CCC(=O)NC3CCCCC3)c3ccccc32)cc1	14.6µM*	/	/	?	/	/
COc1ccc(N(CC(=O)NC2CCCCC2C)S(=O)(=O)c2c(C)nn(C)c2C)cc1 (centres undefined)	-28.8%	-10.6	-7.7%	-9.0%	-9.7%	-0.8%
CCOC(=O)c1c(-c2ccc(C)cc2)csc1NC(=O)c1cc(-c2ccc(Cl)cc2)on1	0.2%	/	/	-5.5%	/	/
COc1ccc(OC)c(C2CC(=O)c3c([nH]c(C(=O)OC4CCC(C)CC4)c3C)C2)c1 (centres undefined)	8.2µM*	/	/	14.6µM*	/	/
SMILES	DT40 TDP1 no CPT	IL1B secr inh	SW480 rereplic	TDP1 cell CPT	Chronic BCR inh	MCF10A rereplic
C/C(=N/NC(=O)c1ccccn1)c1ccncc1	-5.3%	-5.6	-5.0%	-5.6%	?	-9.7%
CCOc1ccc(CNC(=O)CCS(=O)(=O)c2cc3c(cc2Cl)NC(=O)CO3)cc1OC	-1.8%	/	/	9.3%	/	/
CCCCn1c(NCc2cc(Br)ccc2O)nc2ccccc21	14.6µM*	/	/	14.6µM*	/	/
COc1ccc(-n2nnnc2C2CCN(S(=O)(=O)c3ccc(C)cc3)CC2)cc1	-75.8%	/	/	13µM*	/	/
C/C(=N\NC(=O)c1cc(O)ccc1O)c1cccc(NC(=O)c2ccc(Cl)cc2)c1	18.4µM*	-86.2*	12.7%	?	?	15.8%
C/C(=C1/C=Nc2ccccc21)c1ccc(N(C)C)cc1	10µM*	/	/	7.94µM*	/	/
N#C/C(=C\c1ccc(N2CCCCC2)o1)C(=O)Nc1cccc(Br)c1	7.31µM*	?	16.0%	?	-9.0%	?
Cc1nc(S(=O)(=O)c2ccc(Cl)cc2)c(NCc2ccccc2)o1	?	3.8	-14.8%	?	?	8.2%
Cc1ccc(S(=O)(=O)C2CCN(c3nc(-c4cccs4)nc4ccccc34)CC2)cc1	?	/	/	11.2µM*	/	/
Fc1ccccc1-c1nc(NCC2CC2)nc2ccsc12	?	0.6	/	?	/	/
